C diff growth = inhibitors of Clostridium difficile growth | growth activity, negative = inhibition, % at 16 µg/mL (by protocol) | Clostridium difficile clinical isolate growth, OD600, 24 h; stronger effect = lower value | AID 1259249 | 86,000 compounds, 0.25% hits;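 active means mean growth activity at or below -80% and every replicate also at or below -80%; inconclusive means mean at or below -80% but some replicate above -80%; inactive means mean growth activity above -80%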
T cruzi growth-1 = T. cruzi proliferation inhibition. T. cruzi beta-gal in NIH3T3, GalScreen luminescence, 90 h. inhibition, % at 8.34 µM. 77,000 compounds, 5.9% hits. AID 624255;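 active means mean inhibition above about 93%, with at least 55% of replicates each passing it, limit read from the data, passing the limit was not always enough; inconclusive means only one of those two conditions holds; inactive means neither condition holds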
Pf Dd2 inh = inhibitors of Plasmodium falciparum Dd2 growth. 94,000 compounds, 2.3% hits. P. falciparum Dd2 growth, SYBR Green, 72 h; stronger effect = lower value. activity change, % at 10 µM; in the data active means activity change below about -80%; inconclusive means no clear call, values can overlap the other calls
T cruzi growth-2 = blocks T. cruzi growth in NIH3T3 host cells; shares compounds with T cruzi growth-1; T. cruzi beta-gal in NIH3T3, GalScreen luminescence, 90 h; inhibition, % at 8.35 µM; 5,600 compounds, 72% hits; AID 651739;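 active means mean replicate inhibition above about 95% and at least 55% of replicates individually reaching it, limit read from the data; inconclusive means only one of the two criteria is met; inactive means neither criterion is met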
T cruzi growth-3 = blocks T. cruzi growth in NIH3T3 host cells; 5,600 compounds, 21% hits; shares compounds with T cruzi growth-1; inhibition, % at 2.09 µM; T. cruzi beta-gal in NIH3T3, GalScreen luminescence, 90 h;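 active means mean inhibition above about 95%, with at least 55% of replicates also reaching it, limit read from the data; inconclusive means meets just one of the two conditions; inactive means meets neither condition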
NIH3T3 tox = cytotoxicity in mouse NIH/3T3 fibroblasts. shares compounds with T cruzi growth-1. NIH/3T3 viability, CellTiter-Glo ATP luminescence, 90 h. cytotoxicity (signal decrease), % at 8.35 µM. 5,600 compounds, 14% hits;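 active means mean signal decrease across replicates above about 35% based on untreated-well scatter, with enough replicates individually passing, limit read from the data; inconclusive means no rule stated though some were filed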
NIH3T3 tox 2 = NIH/3T3 (mouse) viability loss; AID 651744; NIH/3T3 viability, CellTiter-Glo ATP luminescence, 90 h; shares compounds with T cruzi growth-1; inhibition, % at 24.9 µM; 5,600 compounds, 56% hits;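 active means mean loss of cell viability signal at or above a set limit, and enough replicates individually reaching it; inconclusive means meets only the mean limit or only the replicate share; inactive means meets neither condition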
Large screens that a line does not name were inactive (follow-up assays come after a bar, where shown). In the library only some 6.7% were active in any assay of this set; here they are far more common.

CN1c2ccc(-c3ccccc3)cc2[C@@H]2[C@@H](CCN2C(=O)c2ccncc2)[C@H]1CO	none
C[C@@H]1CN([C@@H](C)CO)S(=O)(=O)c2ccc(-c3ccccc3)cc2O[C@@H]1CN(C)C(=O)c1ccc2c(c1)OCO2	none (no result: T cruzi growth-1)
C[C@H]1CN([C@@H](C)CO)C(=O)c2cc(NC(=O)Cc3cn(C)c4ccccc34)ccc2O[C@@H]1CN(C)C(=O)Nc1ccc2c(c1)OCO2	none
COc1cccc(S(=O)(=O)N[C@@H]2CC[C@@H](CCn3cc(-c4ccccc4OC)nn3)O[C@H]2CO)c1	none
C[C@@H]1CN([C@@H](C)CO)C(=O)c2cc(NS(=O)(=O)c3ccc(Cl)cc3)ccc2O[C@H]1CN(C)Cc1ccc(-c2ccccc2)cc1	T cruzi growth-1 109 | T cruzi growth-2 106 | T cruzi growth-3 inactive | NIH3T3 tox inactive | NIH3T3 tox 2 104
C[C@H]1CN([C@@H](C)CO)S(=O)(=O)c2ccc(C#CC3CCCCC3)cc2O[C@H]1CN(C)Cc1cccnc1	none (no result: C diff growth)
COc1ccccc1CNC(=O)C[C@@H]1C[C@@H]2c3cc(NC(=O)c4cccnc4)ccc3O[C@@H]2[C@H](CO)O1	none (no result: C diff growth)
C[C@H]1CCCCO[C@@H](CN(C)S(=O)(=O)c2ccc(Cl)cc2)[C@@H](C)CN([C@@H](C)CO)C(=O)c2cc(NS(=O)(=O)c3ccc(F)cc3)ccc2O1	T cruzi growth-1 102.0 | T cruzi growth-2 104.7 | T cruzi growth-3 110.4 | NIH3T3 tox inactive | NIH3T3 tox 2 inactive
C[C@H](CO)N1C[C@H](C)[C@H](CN(C)CC2CC2)OCCCC[C@H](C)Oc2ccc(NS(=O)(=O)c3ccc(F)cc3)cc2C1=O	none
C[C@@H]1CCCCO[C@@H](CN(C)C(=O)c2ccccc2)[C@H](C)CN([C@H](C)CO)C(=O)c2cc(NC(=O)Nc3ccc(C(F)(F)F)cc3)ccc2O1	T cruzi growth-1 inconclusive | T cruzi growth-2 102.6 | T cruzi growth-3 117.5 | NIH3T3 tox inactive | NIH3T3 tox 2 inactive
C[C@H](CO)N1C[C@H](C)[C@H](CN(C)Cc2ccccn2)Oc2cc(C#CCN(C)C)ccc2S1(=O)=O	none
CC(C)NC(=O)Nc1ccc2c(c1)C(=O)N(C)[C@@H]1CC[C@H](CC(=O)NCC(F)(F)F)O[C@H]1CO2	none
O=C(NC[C@H]1CC[C@H]2[C@H](CN2C(=O)Cc2ccncc2)O1)C1CCOCC1	none (no result: T cruzi growth-1)
COc1ccc(S(=O)(=O)N(C)C[C@@H]2OCCCC[C@@H](C)Oc3ccc(NC(=O)c4ccccc4)cc3C(=O)N([C@@H](C)CO)C[C@@H]2C)cc1	none
C[C@H](CO)N1C[C@H](C)[C@H](CN(C)Cc2ccc(Oc3ccccc3)cc2)Oc2c(NC(=O)Nc3cccc4ccccc34)cccc2C1=O	T cruzi growth-1 98 (no result: C diff growth) | T cruzi growth-2 99 | T cruzi growth-3 109 | NIH3T3 tox inactive | NIH3T3 tox 2 inconclusive
C[C@H](CO)N1C[C@H](C)[C@@H](CN(C)Cc2ccncc2)OCCCC[C@H](C)Oc2ccc(NC(=O)Nc3ccc(C(F)(F)F)cc3)cc2C1=O	T cruzi growth-1 101 | T cruzi growth-2 103 | T cruzi growth-3 inactive | NIH3T3 tox inactive | NIH3T3 tox 2 42
O=C(C[C@@H]1C[C@@H]2c3cc(NS(=O)(=O)c4ccc(F)cc4)ccc3O[C@@H]2[C@H](CO)O1)N1CCOCC1	none
COc1ccc(S(=O)(=O)N[C@H]2C=C[C@@H](CC(=O)N3CCN(c4ccccc4)CC3)O[C@@H]2CO)cc1	none
CC(C)C#Cc1ccc2c(c1)O[C@@H](CN(C)Cc1ccncc1)[C@H](C)CN([C@H](C)CO)S2(=O)=O	T cruzi growth-1 119.1 | T cruzi growth-2 105.8 | T cruzi growth-3 101.7 | NIH3T3 tox 63.3 | NIH3T3 tox 2 104.4
O=C(O)[C@H]1[C@H](CO)[C@H]2Cn3c(ccc(/C=C/c4ccccc4)c3=O)[C@H]2N1Cc1ccc2c(c1)OCO2	T cruzi growth-1 127 (no result: Pf Dd2 inh) | T cruzi growth-2 inactive | T cruzi growth-3 inactive | NIH3T3 tox inactive | NIH3T3 tox 2 63
C[C@H]1CN([C@@H](C)CO)S(=O)(=O)c2ccc(-c3cccc(F)c3)cc2O[C@H]1CN(C)C(=O)c1cccc(F)c1	none
COCC#Cc1ccc2c(c1)O[C@H](CN(C)Cc1cccnc1)[C@@H](C)CN([C@@H](C)CO)S2(=O)=O	T cruzi growth-1 105 | T cruzi growth-2 97 | T cruzi growth-3 inactive | NIH3T3 tox inactive | NIH3T3 tox 2 64
COc1ccc(S(=O)(=O)N[C@@H]2C=C[C@@H](CC(=O)N3CCC(Cc4ccccc4)CC3)O[C@@H]2CO)cc1	none (no result: T cruzi growth-1)
COc1ccc(S(=O)(=O)Nc2ccc3c(c2)C(=O)N([C@@H](C)CO)C[C@H](C)[C@@H](CN(C)S(=O)(=O)c2cccs2)OCCCC[C@@H](C)O3)cc1	T cruzi growth-1 109 | T cruzi growth-2 103 | T cruzi growth-3 inactive | NIH3T3 tox inactive | NIH3T3 tox 2 inactive
C[C@H]1CN([C@@H](C)CO)C(=O)c2cc(NC(=O)Cn3cnnn3)ccc2O[C@H]1CN(C)Cc1ccncc1	none
COc1ccc(S(=O)(=O)Nc2ccc3c(c2)CC(=O)N([C@@H](C)CO)C[C@@H](C)[C@H](CN(C)Cc2ccc4c(c2)OCO4)O3)cc1	T cruzi growth-1 113.3 | T cruzi growth-2 108.8 | T cruzi growth-3 inactive | NIH3T3 tox inactive | NIH3T3 tox 2 inactive
CCCC#Cc1cnc2c(c1)C(=O)N([C@@H](C)CO)C[C@@H](C)[C@H](CN(C)C(=O)c1cccnc1)O2	none
C[C@@H]1CN([C@H](C)CO)C(=O)c2cc(NS(=O)(=O)c3ccccc3)ccc2O[C@@H](C)CCCCO[C@H]1CN(C)C(=O)Nc1ccccc1	none (no result: C diff growth, T cruzi growth-1)
CCCC(=O)N1CC2(C1)CN(C(=O)C1CC1)[C@H](CO)c1[nH]c3cc(OC)ccc3c12	none (no result: T cruzi growth-1)
Cc1ccc(-c2cnc3c(c2)C(=O)N([C@@H](C)CO)C[C@@H](C)[C@@H](CN(C)C(=O)c2ccc(F)cc2)O3)cc1	none (no result: C diff growth)
C[C@@H]1CCCCO[C@H](CN(C)S(=O)(=O)c2ccccc2)[C@@H](C)CN([C@H](C)CO)C(=O)c2cc(NC(=O)Nc3ccccc3)ccc2O1	none (no result: C diff growth)
C[C@@H]1CCCCO[C@@H](CN(C)C(=O)Nc2cccc3ccccc23)[C@@H](C)CN([C@H](C)CO)C(=O)c2cc(NS(=O)(=O)c3ccc(F)cc3)ccc2O1	none
C[C@H]1CN([C@@H](C)CO)C(=O)c2cc(NC(=O)Nc3ccc(F)cc3)ccc2O[C@H]1CN(C)C(=O)Nc1ccc(C(F)(F)F)cc1	none
COc1cccc(CN(C)C[C@@H]2OCc3ccccc3-c3c(n(C)c4ccccc34)C(=O)N([C@@H](C)CO)C[C@@H]2C)c1	none (no result: T cruzi growth-1)
O=C(C[C@H]1CC[C@@H]2[C@H](COC[C@@H](O)CN2S(=O)(=O)c2ccc(F)cc2)O1)NCc1ccc(Cl)c(Cl)c1	none
Cc1ccc(-c2ccc3c(c2)O[C@@H](CN(C)S(C)(=O)=O)[C@H](C)CN([C@@H](C)CO)S3(=O)=O)cc1	none
COc1ccc(CN(C)C[C@H]2OCCCC[C@@H](C)Oc3ccc(NC(=O)Nc4ccc5c(c4)OCO5)cc3C(=O)N([C@H](C)CO)C[C@H]2C)cc1	T cruzi growth-1 106 (no result: C diff growth) | T cruzi growth-2 106 | T cruzi growth-3 inactive | NIH3T3 tox inactive | NIH3T3 tox 2 64
